In assay [1] the target is T1, Serine/threonine-protein kinase Nek9 (Homo sapiens) (UniProt Q8TD19).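 Note: each value is a mean percent inhibition of NEK9.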
T1 sequence (whole entry): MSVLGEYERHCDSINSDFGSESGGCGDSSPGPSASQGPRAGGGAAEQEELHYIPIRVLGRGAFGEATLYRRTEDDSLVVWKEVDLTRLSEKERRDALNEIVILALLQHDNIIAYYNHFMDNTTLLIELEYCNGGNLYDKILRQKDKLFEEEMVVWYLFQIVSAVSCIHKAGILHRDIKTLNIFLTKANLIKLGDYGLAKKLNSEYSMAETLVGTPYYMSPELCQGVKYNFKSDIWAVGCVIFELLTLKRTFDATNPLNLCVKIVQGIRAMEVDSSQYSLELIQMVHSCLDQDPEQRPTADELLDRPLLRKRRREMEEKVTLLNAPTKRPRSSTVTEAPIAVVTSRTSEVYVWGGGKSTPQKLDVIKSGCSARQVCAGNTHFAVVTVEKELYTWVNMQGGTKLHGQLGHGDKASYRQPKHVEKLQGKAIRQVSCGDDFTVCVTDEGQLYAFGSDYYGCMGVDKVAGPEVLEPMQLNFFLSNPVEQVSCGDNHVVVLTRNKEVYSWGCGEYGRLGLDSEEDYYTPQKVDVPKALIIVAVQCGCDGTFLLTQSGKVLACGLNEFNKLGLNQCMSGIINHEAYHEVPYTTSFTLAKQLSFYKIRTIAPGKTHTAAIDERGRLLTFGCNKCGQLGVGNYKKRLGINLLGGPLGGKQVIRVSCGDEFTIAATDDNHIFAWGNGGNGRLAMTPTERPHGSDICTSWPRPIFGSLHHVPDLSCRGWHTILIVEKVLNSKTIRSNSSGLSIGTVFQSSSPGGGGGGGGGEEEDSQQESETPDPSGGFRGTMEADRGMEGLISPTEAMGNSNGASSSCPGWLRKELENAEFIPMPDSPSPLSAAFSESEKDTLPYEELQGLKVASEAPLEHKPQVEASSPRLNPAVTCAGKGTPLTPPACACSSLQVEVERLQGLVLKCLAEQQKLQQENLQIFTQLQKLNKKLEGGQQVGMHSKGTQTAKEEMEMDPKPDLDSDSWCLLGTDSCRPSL
Particulars: at 1 µM.

Assay [2] deals with Serine/threonine-protein kinase PLK1 (Homo sapiens) (UniProt P53350). Particulars: at 0.1 µM.
Assay [3] shares this target. Particulars: at 1 µM.
In assay [4] the target is T2, Dual specificity protein kinase TTK (Homo sapiens) (UniProt P33981).
T2 sequence (whole entry): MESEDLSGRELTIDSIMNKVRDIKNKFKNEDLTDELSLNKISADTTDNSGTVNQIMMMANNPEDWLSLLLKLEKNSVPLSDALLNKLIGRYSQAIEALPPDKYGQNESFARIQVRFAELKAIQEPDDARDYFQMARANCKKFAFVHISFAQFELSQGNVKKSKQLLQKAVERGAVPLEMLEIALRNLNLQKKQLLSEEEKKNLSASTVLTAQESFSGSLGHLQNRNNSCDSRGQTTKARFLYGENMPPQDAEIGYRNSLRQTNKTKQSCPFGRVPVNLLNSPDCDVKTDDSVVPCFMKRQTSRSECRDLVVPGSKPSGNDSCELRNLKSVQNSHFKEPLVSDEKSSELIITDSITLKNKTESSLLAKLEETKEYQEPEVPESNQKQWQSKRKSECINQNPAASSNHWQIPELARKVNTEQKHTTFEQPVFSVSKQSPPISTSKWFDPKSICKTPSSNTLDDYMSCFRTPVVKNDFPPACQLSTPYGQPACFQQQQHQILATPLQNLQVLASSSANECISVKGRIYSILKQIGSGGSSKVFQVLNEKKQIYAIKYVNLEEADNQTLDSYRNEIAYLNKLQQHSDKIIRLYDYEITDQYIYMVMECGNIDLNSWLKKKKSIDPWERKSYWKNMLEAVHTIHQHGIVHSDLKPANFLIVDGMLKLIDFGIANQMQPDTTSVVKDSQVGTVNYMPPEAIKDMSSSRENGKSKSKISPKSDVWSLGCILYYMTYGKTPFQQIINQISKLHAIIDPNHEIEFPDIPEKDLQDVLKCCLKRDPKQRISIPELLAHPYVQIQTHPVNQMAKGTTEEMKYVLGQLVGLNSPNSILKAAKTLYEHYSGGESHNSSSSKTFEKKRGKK
Particulars: at 0.1 µM.

For assay [5], the system named is T3, Receptor-type tyrosine-protein kinase FLT3 (Homo sapiens), P36888 [D835Y].
T3 sequence (whole entry): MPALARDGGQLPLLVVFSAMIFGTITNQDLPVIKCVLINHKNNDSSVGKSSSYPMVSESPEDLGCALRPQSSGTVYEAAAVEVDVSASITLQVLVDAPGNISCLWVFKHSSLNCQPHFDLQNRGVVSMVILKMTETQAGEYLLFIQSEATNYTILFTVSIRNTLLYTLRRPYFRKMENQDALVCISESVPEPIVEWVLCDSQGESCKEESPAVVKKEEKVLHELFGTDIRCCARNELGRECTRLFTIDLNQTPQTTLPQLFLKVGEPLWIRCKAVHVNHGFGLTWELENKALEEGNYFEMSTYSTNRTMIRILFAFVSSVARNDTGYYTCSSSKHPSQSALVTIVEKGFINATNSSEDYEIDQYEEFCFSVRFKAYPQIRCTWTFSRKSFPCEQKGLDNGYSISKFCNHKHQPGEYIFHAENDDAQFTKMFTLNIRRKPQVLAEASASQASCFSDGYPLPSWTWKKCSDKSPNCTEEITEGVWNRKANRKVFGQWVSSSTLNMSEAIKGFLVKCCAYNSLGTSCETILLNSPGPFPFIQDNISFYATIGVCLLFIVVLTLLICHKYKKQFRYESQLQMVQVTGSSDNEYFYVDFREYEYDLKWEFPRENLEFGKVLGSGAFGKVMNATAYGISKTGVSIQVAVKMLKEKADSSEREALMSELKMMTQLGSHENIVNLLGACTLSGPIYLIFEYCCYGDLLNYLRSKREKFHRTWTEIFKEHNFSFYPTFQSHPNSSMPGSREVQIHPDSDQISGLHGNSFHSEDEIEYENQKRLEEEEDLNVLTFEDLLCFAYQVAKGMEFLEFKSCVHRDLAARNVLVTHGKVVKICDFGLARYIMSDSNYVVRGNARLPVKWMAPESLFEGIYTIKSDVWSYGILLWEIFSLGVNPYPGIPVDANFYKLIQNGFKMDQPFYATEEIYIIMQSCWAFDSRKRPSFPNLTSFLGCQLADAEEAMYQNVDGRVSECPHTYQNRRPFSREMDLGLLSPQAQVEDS
Particulars: at 1 µM.

Assay [6] addresses Vascular endothelial growth factor receptor 3 (Homo sapiens) (UniProt P35916). Particulars: at 0.1 µM.
Assay [7] shares this target. Particulars: at 1 µM.
In assay [8] the target is Macrophage colony-stimulating factor 1 receptor (Homo sapiens) (UniProt P07333). Particulars: at 0.1 µM.
For assay [9] the target is unchanged. Particulars: at 1 µM.
The target in assay [10] is Tyrosine-protein kinase Fyn (Homo sapiens) (UniProt P06241). Particulars: at 0.1 µM.
For assay [11] the target is unchanged. Particulars: at 1 µM.
The target of assay [12] is Tyrosine-protein kinase HCK (Homo sapiens) (UniProt P08631). Particulars: at 0.1 µM.
Assay [13] has the same target. Particulars: at 1 µM.
In assay [14] the target is Insulin-like growth factor 1 receptor (Homo sapiens) (UniProt P08069). Particulars: at 0.1 µM.
For assay [15] the target is unchanged. Particulars: at 1 µM.
The target of assay [16] is Insulin receptor (Homo sapiens) (UniProt P06213). Particulars: at 0.1 µM.
For assay [17] the target is unchanged. Particulars: at 1 µM.
The target in assay [18] is Insulin receptor-related protein (Homo sapiens) (UniProt P14616). Particulars: at 0.1 µM.
The target is the same in assay [19]. Particulars: at 1 µM.
In assay [20] the target is T4, Tyrosine-protein kinase ITK/TSK (Homo sapiens) (UniProt Q08881).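 Note: mean percent inhibition of ITK from the GSK PKIS screen.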
T4 sequence (whole entry): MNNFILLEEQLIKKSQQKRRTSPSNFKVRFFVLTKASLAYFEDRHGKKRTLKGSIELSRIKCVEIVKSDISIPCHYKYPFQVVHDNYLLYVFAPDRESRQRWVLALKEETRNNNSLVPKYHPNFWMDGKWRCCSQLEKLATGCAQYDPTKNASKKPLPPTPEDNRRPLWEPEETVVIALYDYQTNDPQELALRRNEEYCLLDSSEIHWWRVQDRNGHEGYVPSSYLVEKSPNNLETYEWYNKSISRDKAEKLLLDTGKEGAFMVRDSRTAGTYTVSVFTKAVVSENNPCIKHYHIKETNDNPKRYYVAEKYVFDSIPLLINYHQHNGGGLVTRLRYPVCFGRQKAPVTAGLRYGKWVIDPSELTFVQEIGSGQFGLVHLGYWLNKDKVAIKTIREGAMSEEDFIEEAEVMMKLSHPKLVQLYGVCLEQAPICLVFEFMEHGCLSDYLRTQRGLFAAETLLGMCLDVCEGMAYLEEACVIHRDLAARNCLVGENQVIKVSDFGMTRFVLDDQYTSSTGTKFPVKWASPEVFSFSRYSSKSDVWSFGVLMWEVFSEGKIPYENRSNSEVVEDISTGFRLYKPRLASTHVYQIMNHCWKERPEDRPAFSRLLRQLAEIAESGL
Particulars: at 0.1 µM.

Sequence of Insulin-like growth factor 1 receptor (Homo sapiens) (P08069 31-736 limits assumed): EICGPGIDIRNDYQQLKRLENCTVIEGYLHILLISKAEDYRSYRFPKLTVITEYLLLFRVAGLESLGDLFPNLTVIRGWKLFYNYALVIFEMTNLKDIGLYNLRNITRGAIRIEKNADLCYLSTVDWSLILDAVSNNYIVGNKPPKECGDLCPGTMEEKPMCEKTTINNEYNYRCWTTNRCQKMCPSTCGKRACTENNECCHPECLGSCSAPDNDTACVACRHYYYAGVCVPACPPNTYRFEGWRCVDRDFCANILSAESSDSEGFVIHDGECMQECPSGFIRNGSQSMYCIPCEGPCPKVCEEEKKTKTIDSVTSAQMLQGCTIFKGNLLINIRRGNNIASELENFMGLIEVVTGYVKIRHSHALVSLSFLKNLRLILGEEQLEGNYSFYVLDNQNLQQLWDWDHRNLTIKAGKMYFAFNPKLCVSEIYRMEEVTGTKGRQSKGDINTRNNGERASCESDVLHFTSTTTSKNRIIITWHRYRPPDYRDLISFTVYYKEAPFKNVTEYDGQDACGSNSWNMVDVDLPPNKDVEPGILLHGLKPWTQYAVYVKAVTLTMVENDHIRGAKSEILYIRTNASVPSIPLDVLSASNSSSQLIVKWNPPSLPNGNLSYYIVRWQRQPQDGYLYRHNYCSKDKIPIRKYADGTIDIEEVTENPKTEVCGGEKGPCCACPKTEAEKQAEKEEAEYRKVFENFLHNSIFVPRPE
Sequence of Insulin-like growth factor 1 receptor (Homo sapiens) (P08069 741-1367 limits assumed): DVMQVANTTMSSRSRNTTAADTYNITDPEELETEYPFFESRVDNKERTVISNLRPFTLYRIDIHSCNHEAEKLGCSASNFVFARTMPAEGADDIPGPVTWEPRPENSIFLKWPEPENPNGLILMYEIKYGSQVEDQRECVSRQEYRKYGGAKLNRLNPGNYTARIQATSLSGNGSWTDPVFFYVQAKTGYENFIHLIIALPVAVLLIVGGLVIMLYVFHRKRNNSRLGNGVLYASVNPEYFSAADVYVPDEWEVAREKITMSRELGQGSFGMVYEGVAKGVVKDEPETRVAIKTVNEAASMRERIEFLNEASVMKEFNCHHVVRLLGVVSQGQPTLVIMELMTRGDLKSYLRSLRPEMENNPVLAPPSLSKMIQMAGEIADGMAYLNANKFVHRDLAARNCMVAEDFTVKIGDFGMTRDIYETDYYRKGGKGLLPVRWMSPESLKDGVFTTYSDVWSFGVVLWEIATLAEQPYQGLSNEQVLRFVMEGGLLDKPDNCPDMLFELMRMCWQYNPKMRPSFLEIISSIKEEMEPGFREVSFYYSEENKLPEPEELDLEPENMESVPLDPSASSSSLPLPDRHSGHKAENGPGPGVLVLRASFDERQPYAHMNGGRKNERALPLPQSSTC
Sequence of Insulin receptor-related protein (Homo sapiens) (P14616 27-742 limits assumed): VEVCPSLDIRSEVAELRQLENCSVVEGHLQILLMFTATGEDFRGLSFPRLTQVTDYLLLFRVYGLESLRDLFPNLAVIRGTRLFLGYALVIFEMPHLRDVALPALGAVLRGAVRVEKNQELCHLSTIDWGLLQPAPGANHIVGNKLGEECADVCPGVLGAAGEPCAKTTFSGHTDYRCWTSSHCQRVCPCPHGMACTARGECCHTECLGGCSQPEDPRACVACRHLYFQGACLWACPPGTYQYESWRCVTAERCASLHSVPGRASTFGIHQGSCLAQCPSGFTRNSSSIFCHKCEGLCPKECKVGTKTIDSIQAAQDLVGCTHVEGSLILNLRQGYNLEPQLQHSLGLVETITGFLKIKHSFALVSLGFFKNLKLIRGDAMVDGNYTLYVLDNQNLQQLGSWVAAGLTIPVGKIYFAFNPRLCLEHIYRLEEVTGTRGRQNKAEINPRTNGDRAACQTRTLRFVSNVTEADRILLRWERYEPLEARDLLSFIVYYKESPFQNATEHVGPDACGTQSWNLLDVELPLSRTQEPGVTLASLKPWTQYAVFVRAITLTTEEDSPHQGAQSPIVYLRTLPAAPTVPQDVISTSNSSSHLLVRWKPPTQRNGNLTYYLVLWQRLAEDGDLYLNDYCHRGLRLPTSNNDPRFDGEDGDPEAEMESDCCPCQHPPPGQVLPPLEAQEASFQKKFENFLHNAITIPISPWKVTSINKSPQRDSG
Sequence of Insulin receptor-related protein (Homo sapiens) (P14616 747-1297 limits assumed): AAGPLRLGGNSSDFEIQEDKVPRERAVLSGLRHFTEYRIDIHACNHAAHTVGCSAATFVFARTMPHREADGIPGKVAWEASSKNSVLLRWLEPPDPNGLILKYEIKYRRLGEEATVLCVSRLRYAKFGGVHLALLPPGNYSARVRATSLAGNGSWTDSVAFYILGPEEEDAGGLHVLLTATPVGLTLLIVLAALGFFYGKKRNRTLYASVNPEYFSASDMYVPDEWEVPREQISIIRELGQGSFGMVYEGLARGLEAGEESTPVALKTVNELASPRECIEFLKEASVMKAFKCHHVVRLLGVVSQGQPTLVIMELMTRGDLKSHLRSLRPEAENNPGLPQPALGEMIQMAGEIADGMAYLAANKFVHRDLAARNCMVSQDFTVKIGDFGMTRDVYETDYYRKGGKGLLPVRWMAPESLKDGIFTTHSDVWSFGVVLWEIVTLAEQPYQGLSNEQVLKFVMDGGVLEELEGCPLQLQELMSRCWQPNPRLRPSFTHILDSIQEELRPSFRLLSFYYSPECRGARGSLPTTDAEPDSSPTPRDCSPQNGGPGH
Sequence of Vascular endothelial growth factor receptor 3 (Homo sapiens) (P35916 whole entry): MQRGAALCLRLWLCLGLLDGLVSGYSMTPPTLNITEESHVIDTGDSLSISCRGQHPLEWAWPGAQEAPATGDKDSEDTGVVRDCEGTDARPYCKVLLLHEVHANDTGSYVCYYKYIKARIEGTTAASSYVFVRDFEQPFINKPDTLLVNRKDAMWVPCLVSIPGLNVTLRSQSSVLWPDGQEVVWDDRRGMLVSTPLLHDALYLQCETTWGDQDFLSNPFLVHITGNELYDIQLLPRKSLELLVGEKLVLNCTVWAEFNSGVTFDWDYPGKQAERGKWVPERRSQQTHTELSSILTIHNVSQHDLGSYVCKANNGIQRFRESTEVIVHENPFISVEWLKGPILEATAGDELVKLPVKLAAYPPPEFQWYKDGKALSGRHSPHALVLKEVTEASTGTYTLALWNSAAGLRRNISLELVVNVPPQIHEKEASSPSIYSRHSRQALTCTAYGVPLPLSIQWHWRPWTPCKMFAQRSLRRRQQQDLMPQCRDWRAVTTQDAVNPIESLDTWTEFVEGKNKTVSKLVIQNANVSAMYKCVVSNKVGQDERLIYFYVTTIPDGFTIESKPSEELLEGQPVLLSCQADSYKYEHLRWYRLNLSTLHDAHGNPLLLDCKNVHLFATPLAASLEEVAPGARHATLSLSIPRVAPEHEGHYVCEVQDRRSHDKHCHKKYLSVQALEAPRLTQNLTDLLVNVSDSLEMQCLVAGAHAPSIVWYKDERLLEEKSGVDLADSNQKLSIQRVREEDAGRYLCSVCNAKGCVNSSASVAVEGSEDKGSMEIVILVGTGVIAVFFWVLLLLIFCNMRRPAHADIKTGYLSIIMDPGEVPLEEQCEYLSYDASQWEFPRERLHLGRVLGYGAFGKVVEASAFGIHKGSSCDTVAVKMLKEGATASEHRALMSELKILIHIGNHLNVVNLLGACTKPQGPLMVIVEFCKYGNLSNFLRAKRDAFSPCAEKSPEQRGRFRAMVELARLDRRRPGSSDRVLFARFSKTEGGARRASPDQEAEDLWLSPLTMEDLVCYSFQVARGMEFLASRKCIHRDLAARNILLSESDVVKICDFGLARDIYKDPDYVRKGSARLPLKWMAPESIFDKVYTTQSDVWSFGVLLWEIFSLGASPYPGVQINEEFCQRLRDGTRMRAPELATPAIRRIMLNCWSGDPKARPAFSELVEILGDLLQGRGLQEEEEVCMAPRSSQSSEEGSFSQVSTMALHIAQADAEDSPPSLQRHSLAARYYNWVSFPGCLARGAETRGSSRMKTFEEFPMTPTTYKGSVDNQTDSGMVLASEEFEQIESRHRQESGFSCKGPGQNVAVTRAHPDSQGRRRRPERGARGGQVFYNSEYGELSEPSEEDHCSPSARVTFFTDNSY
Sequence of Tyrosine-protein kinase HCK (Homo sapiens) (P08631 2-526 limits assumed): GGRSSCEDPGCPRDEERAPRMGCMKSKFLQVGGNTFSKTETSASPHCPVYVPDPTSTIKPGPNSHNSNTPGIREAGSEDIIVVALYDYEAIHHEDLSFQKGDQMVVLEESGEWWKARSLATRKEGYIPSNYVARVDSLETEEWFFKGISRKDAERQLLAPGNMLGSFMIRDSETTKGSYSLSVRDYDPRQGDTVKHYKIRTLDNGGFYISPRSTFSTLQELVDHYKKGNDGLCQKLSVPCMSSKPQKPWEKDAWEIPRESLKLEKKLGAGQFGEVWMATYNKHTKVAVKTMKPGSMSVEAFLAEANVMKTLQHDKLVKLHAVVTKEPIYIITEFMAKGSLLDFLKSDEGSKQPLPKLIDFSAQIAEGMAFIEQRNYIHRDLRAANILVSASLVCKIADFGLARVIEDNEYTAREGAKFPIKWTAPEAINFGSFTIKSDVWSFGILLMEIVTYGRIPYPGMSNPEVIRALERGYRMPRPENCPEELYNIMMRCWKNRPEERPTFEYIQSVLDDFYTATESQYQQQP
Sequence of Tyrosine-protein kinase Fyn (Homo sapiens) (P06241 2-537 limits assumed): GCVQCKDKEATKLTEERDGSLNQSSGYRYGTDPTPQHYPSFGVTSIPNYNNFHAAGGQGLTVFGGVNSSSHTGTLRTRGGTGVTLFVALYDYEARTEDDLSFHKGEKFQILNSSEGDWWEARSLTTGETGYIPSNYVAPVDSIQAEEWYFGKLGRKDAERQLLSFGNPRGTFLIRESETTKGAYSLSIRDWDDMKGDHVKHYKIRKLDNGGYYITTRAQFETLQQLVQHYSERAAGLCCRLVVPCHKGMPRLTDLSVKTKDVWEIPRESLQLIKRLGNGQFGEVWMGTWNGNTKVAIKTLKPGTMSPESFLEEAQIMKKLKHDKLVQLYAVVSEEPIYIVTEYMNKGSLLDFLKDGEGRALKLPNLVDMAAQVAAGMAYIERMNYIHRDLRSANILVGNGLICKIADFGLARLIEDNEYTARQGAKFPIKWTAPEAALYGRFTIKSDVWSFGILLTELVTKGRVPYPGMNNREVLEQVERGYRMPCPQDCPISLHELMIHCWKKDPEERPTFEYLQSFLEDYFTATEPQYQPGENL

Broadly, the inhibition is the relative decrease from the control value, in per cent. On to `NS(=O)(=O)c1cccc(Nc2cc(-c3ccc(F)cc3)n[nH]2)c1`, for which the inhibition in [1] was 9.48%; in assay [2], 3.38%; in assay [3] it was 3.33%; in assay [4], 5.88%; in [5] it was 13.9%; in assay [6], -0.78%. Also, the inhibition in [7] is 2.02%; in [8], 3.25%; in assay [9], 16.6%; in [10], 1.7%; in assay [11], 5.32%; in assay [12] it was 3.23%. Also, the inhibition in assay [13] worked out at 7.76%; in [14] it was 0.35%; in assay [15], 1.22%; in [16], 0.86%; in [17], 1.03%; in [18], 1.9%. For the same molecule, the inhibition in assay [19] turned out to be 2.3%; in [20], 1.67%.
In the case of `Cc1ccc2c(-c3ccnc(Nc4cccc(C(F)(F)F)c4)n3)c(-c3ccccc3)nn2n1`, the inhibition was determined as 7.33% in [1]; 7.39% in [2]; 6.37% in [3]; 10.5% in [4]; 1.38% in [5]; 4.59% in assay [6]. Also, the inhibition in [7] stood at 24.9%; in [8], 1.77%; in [9] it was 23.1%; in assay [10], 15.6%; in assay [11] it was 61%; in assay [12], 11.3%. For the same molecule, the inhibition in [13] worked out at 45.1%; in [14], 2.54%; in assay [15], 4.76%; in assay [16], 8.09%; in assay [17] it was 24.8%; in assay [18], 2.33%. In addition, the values for the inhibition in assay [19] and in [20] were 6.16% and 1.33%, respectively.
Take `CCCN1CCCC(c2ccc(Nc3nc(Nc4cc(F)ccc4C(N)=O)c4cc[nH]c4n3)c(OC)c2)C1` (stereo not given): the inhibition in assay [1] is 12.8%; in [2], 13.3%; in [3] it was 48.1%; in assay [4] it was 75.9%; in assay [5], 43.4%; in [6], -0.55%. Also, the inhibition in assay [7] is 4.1%; in assay [8], 34.6%; in [9], 78.6%; in assay [10], 3.45%; in assay [11], 16.1%; in [12] it was 7.06%. For the same molecule, the inhibition in [13] is 11.9%; in [14] it was 93%; in [15], 94.8%; in assay [16], 98.9%; in assay [17], 96.2%; in assay [18] it was 93.7%. Also, the inhibition in assay [19] is 97%; in assay [20], 2.35%.

Source of the values: ChEMBL document CHEMBL1961873, “Compounds: GSK PKIS; Assays: Nanosyn kinase panel” (2012).
